The text below walks through data of PubChem BioAssay (EPA / NIEHS).

For orientation: AC50 means the concentration at which the activity in the assay is half-maximal.

Results filed as inconclusive are left out. Calls of active or inactive are those of the source. Rule for the calls: active = hit-call score of the fitted dose curve at least 0.9, where 1 is the maximum; inconclusive = response in the unintended direction; inactive = score below 0.9.

One experiment relates to rat CYP2C6, gene 293989. Nature of the experiment: NVS_ADME_rCYP2C6: NovaScreen (NVS) CYP450-related Enzyme Activity (ADME) Assay for rat CYP2C6 (AID 2283120). In short, it runs like this: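 Compounds first tested in duplicate at 10 uM, hits (e.g. 30% inhibition) re-run in singleton dose series to a 20 uM top concentration. Enzyme activity of recombinant rat CYP2C6 measured via fluorescent substrate turnover after 1 h; acetonitrile baseline.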

Experiment [1] has as its target rat CYP2D1, Cyp2d1 (gene 266684) (UniProt P10633). Put plainly: NVS_ADME_rCYP2D1: NovaScreen (NVS) CYP450-related Enzyme Activity (ADME) Assay for rat CYP2D1 (AID 2283122). An outline of the steps:
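Rat CYP2D1 enzyme activity measured by fluorescence intensity in a cell-free format, 0.75 h post-dosing, acetonitrile as negative control. Screening at 10 uM in duplicate, with actives followed in concentration series up to 20 uM.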

For experiment [2], the target named is rat CYP2A2, Cyp2a2 (gene 24895) (UniProt P15149). Put plainly: NVS_ADME_rCYP2A2: NovaScreen (NVS) CYP450-related Enzyme Activity (ADME) Assay for rat CYP2A2 (AID 2283116). An outline of the steps:
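Compounds first tested in duplicate at 10 uM, then in singleton concentration series up to 20 uM when over threshold. Activity of the recombinant enzyme read by fluorescence at 0.2 h, normalised to acetonitrile vehicle.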

The subject of another experiment is rat CYP2B1, gene 24300. Put plainly: NVS_ADME_rCYP2B1: NovaScreen (NVS) CYP450-related Enzyme Activity (ADME) Assay for rat CYP2B1 (AID 2283117). An outline of the steps: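 Cell-free fluorescence enzyme assay, recombinant rat CYP2B1, 0.75 h after dosing. Single-concentration duplicates at 10 uM preceded concentration series (max 20 uM) for actives; acetonitrile as negative-control baseline.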

Experiment [3] addresses rat CYP2C11, Cyp2c11 (gene 29277) (UniProt P08683). Nature of the experiment: NVS_ADME_rCYP2C11: NovaScreen (NVS) CYP450-related Enzyme Activity (ADME) Assay for rat CYP2C11 (AID 2283118). In short, it runs like this:
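Screened first at 10 uM in duplicate, hits followed by concentration-response. Recombinant rat enzyme activity monitored by fluorescence 0.33 h post-dosing, normalised to acetonitrile negative control.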

Experiment [4] concerns the target rat CYP2C13, Cyp2c13 (gene 171521) (UniProt P20814). Put plainly: NVS_ADME_rCYP2C13: NovaScreen (NVS) CYP450-related Enzyme Activity (ADME) Assay for rat CYP2C13 (AID 2283121). An outline of the steps:
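Inhibition is read as decreased fluorescent product formation, referenced to acetonitrile vehicle. Cell-free recombinant rat Cyp2c13 reaction ran 0.75 hour; compounds first at 10 uM in duplicate, then concentration series for actives.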

Another experiment relates to rat CYP3A1, gene 25642. Nature of the experiment: NVS_ADME_rCYP3A1: NovaScreen (NVS) CYP450-related Enzyme Activity (ADME) Assay for rat CYP3A1 (AID 2283126). In short, it runs like this: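 Compounds went first at 10 uM duplicate, then to series with 20 uM maximum. Fluorescence from substrate turnover by the recombinant enzyme was measured 0.5 h post-dosing, inhibition scored against acetonitrile vehicle.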

Experiment [5] addresses rat CYP3A2, Cyp3a2 (gene 266682) (UniProt P05183). Put plainly: NVS_ADME_rCYP3A2: NovaScreen (NVS) CYP450-related Enzyme Activity (ADME) Assay for rat CYP3A2 (AID 2283128). An outline of the steps:
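Fluorescence readout of extracted rat CYP3A2 activity 0.5 h post-dose, acetonitrile as negative control. Single-point testing in duplicate at 10 uM, followed by concentration series to a 20 uM maximum for actives.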

In experiment [6] the target is rat CYP2D2, Cyp2d26 (gene 25053) (UniProt P10634). Put plainly: NVS_ADME_rCYP2D2: NovaScreen (NVS) CYP450-related Enzyme Activity (ADME) Assay for rat CYP2D2 (AID 2283124). An outline of the steps:
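Single-concentration duplicate testing at 10 uM, followed by concentration-response (top 20 uM) for chemicals passing threshold. Enzyme activity of the recombinant rat isoform measured by fluorescence after 0.75 h, acetonitrile as baseline.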

Experiment [7] deals with human Acetylcholinesterase (AChE), ACHE (gene 43) (UniProt P22303). Nature of the experiment: NVS_ENZ_hAChE: NovaScreen (NVS) Enzymatic Assay for human Acetylcholinesterase (AChE) (AID 2283129). In short, it runs like this:
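Actives from a duplicate single-point screen (25 uM) were followed up in concentration series. Enzyme activity read by absorbance (colorimetric) 0.33 hour after dosing, cell-free, normalized to DMSO, with loss of signal scored.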

Chain of rat CYP2D2, Cyp2d26 (gene 25053) (P10634 whole entry, looked up, canonical isoform): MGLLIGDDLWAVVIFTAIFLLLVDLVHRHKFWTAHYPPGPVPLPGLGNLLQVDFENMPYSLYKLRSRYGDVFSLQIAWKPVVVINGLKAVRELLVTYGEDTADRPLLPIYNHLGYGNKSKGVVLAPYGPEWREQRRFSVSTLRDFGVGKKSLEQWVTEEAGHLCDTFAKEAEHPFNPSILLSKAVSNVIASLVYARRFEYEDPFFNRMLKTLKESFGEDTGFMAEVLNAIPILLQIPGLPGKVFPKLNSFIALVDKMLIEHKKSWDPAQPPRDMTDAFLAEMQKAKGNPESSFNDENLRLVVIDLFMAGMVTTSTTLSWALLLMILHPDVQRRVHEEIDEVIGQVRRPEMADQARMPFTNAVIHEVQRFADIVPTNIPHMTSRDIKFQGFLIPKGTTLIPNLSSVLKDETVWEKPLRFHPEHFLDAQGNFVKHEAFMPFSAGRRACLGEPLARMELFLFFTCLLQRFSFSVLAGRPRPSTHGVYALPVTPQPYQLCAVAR
Chain of rat CYP2C13, Cyp2c13 (gene 171521) (P20814 whole entry, looked up): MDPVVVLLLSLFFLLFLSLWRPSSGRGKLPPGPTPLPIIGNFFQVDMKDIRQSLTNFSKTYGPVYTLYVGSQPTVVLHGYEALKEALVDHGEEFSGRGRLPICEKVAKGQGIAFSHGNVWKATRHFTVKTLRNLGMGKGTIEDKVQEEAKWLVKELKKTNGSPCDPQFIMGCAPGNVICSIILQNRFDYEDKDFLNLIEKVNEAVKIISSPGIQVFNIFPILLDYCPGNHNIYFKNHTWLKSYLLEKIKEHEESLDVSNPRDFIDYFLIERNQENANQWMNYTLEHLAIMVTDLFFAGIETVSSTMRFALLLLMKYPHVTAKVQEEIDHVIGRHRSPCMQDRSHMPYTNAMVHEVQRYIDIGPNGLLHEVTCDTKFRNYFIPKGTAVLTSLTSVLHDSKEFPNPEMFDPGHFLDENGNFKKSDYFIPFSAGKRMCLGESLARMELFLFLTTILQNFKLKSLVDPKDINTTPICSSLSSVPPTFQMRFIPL
Chain of rat CYP2A2, Cyp2a2 (gene 24895) (P15149 whole entry, looked up): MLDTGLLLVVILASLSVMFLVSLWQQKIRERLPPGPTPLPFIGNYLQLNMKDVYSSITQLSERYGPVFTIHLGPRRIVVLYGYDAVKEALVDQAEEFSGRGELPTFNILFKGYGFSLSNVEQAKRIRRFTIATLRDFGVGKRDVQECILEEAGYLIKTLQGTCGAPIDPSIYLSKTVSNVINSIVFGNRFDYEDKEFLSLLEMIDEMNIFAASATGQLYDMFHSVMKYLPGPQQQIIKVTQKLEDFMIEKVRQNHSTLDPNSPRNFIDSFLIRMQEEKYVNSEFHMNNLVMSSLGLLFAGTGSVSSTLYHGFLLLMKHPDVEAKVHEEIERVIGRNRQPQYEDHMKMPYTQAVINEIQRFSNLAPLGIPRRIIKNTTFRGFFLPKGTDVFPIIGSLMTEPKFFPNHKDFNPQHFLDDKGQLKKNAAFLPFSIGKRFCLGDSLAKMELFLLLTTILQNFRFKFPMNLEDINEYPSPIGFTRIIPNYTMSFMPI
Chain of rat CYP2C11, Cyp2c11 (gene 29277) (P08683 whole entry, looked up): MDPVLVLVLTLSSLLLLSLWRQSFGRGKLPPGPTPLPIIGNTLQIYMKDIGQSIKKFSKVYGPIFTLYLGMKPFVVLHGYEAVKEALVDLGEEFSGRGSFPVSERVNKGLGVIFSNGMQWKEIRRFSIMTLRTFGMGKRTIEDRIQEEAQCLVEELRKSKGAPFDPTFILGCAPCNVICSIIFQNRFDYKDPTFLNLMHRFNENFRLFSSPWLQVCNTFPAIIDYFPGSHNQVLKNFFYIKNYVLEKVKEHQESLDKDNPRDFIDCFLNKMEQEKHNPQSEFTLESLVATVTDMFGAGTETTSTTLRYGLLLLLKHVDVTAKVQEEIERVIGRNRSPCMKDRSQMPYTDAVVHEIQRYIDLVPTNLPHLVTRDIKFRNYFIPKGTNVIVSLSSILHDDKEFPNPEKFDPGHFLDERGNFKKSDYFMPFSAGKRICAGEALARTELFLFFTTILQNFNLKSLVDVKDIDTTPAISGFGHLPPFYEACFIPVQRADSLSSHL
Chain of human Acetylcholinesterase (AChE), ACHE (gene 43) (P22303 whole entry, looked up): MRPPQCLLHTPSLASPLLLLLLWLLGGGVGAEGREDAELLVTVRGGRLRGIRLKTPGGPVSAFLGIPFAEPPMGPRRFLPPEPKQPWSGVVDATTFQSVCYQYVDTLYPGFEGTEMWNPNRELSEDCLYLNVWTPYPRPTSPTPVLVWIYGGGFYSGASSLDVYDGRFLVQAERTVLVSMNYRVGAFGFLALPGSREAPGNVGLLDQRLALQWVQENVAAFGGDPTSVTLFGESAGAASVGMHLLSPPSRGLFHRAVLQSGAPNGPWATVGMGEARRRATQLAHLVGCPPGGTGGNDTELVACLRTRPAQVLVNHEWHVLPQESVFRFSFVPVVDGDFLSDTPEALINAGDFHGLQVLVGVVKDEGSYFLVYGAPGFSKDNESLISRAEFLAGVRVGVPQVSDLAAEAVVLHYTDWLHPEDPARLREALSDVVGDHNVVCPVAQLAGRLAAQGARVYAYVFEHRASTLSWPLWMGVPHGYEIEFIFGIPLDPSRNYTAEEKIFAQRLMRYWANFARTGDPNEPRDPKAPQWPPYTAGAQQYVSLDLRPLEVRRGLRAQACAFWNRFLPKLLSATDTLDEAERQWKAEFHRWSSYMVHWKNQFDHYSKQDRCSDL
Chain of rat CYP2D1, Cyp2d1 (gene 266684) (P10633 whole entry, looked up): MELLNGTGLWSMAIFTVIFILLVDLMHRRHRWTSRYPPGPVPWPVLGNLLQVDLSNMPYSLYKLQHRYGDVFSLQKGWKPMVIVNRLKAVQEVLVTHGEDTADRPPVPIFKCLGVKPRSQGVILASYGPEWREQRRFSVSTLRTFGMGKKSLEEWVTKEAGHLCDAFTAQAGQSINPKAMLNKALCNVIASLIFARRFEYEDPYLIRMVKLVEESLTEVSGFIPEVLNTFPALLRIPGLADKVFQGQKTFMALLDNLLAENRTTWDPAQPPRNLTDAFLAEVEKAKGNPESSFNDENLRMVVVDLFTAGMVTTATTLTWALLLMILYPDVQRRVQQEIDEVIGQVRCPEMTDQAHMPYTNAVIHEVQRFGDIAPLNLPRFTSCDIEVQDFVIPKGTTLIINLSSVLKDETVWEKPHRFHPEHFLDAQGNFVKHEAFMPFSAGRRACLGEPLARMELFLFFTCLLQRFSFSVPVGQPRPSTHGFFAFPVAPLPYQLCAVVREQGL
Chain of rat CYP3A2, Cyp3a2 (gene 266682) (P05183 whole entry, looked up): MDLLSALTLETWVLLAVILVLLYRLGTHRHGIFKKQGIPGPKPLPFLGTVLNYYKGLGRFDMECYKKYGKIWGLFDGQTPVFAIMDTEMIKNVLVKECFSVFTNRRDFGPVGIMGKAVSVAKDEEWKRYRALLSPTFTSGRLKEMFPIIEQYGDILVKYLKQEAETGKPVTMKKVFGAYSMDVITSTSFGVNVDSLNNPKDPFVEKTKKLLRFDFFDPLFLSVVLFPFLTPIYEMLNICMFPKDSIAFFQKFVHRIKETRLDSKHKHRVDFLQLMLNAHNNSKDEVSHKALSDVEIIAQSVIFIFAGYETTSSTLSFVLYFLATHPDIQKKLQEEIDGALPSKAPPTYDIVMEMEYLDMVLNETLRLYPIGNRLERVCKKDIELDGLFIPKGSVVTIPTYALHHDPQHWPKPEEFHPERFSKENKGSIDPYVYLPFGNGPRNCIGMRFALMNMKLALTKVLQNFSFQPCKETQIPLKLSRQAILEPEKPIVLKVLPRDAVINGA

For the compound `COP(=S)(OC)Oc1ccc(SC)c(C)c1`, the concentration at half-maximal activity (AC50) in the experiment with rat CYP2C6, gene 293989 was 1.83 µM (active).

`Cc1[nH]c(=O)n(C(C)(C)C)c(=O)c1Cl`: in [1], the AC50 was 3.45 µM (active).

`CC(C)(C)C(O)C(Oc1ccc(Cl)cc1)n1cncn1` (stereo not given): the AC50 in experiment [2] is 0.32 µM (active); with rat CYP2B1, gene 24300, 5.58 µM (active); in experiment [3], 4.45 µM (active); in [4] it was 1.3 µM (active); with rat CYP3A1, gene 25642, 5.65 µM (active); in experiment [5], 8.09 µM (active).

`CCC(C)Nc1c([N+](=O)[O-])cc(C(C)(C)C)cc1[N+](=O)[O-]` (stereo not given): in [4], the compound was classed as inactive.

On to `O=C(O)C(F)(F)C(F)(F)C(F)(F)C(F)(F)C(F)(F)C(F)(F)C(F)(F)F`, for which the AC50 in [2] was 2.68 µM (active). Besides, in the experiment with rat CYP3A1, gene 25642, the call was inactive.

`[2H]C1([2H])[n+]2ccccc2-c2cccc[n+]2C1([2H])[2H]`: the concentration at half-maximal activity (AC50) in [6] was 10 µM (active). The result in [7] was inactive.

For `CC(C)N(C(=O)COc1nnc(C(F)(F)F)s1)c1ccc(F)cc1`, the AC50 in experiment [3] was 6.6 µM (active); in the experiment on rat CYP2C6, gene 293989, 7.85 µM (active); in experiment [6] it was 10 µM (active); with rat CYP3A1, gene 25642, 7.94 µM (active); in [7], 16.5 µM (active).

Consider `O=S(=O)(O)C(F)(F)C(F)(F)C(F)(F)C(F)(F)C(F)(F)C(F)(F)C(F)(F)C(F)(F)F`, for which the outcome is “inactive” in experiment [2] and “inactive” in the experiment with rat CYP3A1, gene 25642. Also, the AC50 in experiment [3] is 0.0854 µM (active).

Take `CC[C@H](C)[C@H]1O[C@]2(C=C[C@@H]1C)C[C@@H]1C[C@@H](C/C=C(\C)[C@@H](O[C@H]3C[C@H](OC)[C@@H](O[C@H]4C[C@H](OC)[C@@H](O)[C@H](C)O4)[C@H](C)O3)[C@@H](C)/C=C/C=C3\CO[C@@H]4[C@H](O)C(C)=C[C@@H](C(=O)O1)[C@]34O)O2` (tested in a mixture with another compound): the outcome in experiment [2] is “inactive”; in the experiment on rat CYP2B1, gene 24300, “inactive”. In addition, the concentration at half-maximal activity (AC50) in experiment [4] was 10 µM (active); in experiment [6], 2.23 µM (active); with rat CYP3A1, gene 25642 it was 8.86 µM (active).

In the case of `CCC(C)(NC(=O)c1cc(Cl)c(C)c(Cl)c1)C(=O)CCl` (stereo not given), the compound was called inactive in [4].

As for `CCOCN(C(=O)CCl)c1c(C)cccc1CC`, the AC50 in the experiment on rat CYP2C6, gene 293989 was 10 µM (active).

With `COc1nn(CSP(=S)(OC)OC)c(=O)s1`, the AC50 in [2] was 4.97 µM (active); in the experiment with rat CYP2B1, gene 24300, 2.65 µM (active); in experiment [3], 0.564 µM (active); with rat CYP2C6, gene 293989, 0.258 µM (active); in the experiment on rat CYP3A1, gene 25642 it was 4.25 µM (active); in experiment [5], 0.774 µM (active).

Take `CNC(=O)Oc1ccccc1OC(C)C`: in [7], the AC50 was 25 µM (active).

On to `CCOC1Oc2ccc(OS(C)(=O)=O)cc2C1(C)C` (stereo not given), for which the AC50 was 6.21 µM (active) in experiment [2]; 4.18 µM (active) in experiment [3]; 7.5 µM (active) in experiment [4]; 6.95 µM (active) in the experiment with rat CYP3A1, gene 25642. For the same compound, the outcome in [1] was inactive.
